Screens (PubChem BioAssay)
Shown is part of a subset that was picked to be rich in hits.
LASV entry inh = inhibitors of Lassa virus binding or cell entry | Lassa virus pseudotype entry inhibition, cell reporter | Potency, µM (doses to about 37.9 µM), inactives show top-dose activity change, negative = inhibition, most hits filed as inhibitors | 300,000 tested, 1.2% active | AID 540256; calls by dose curve; tested in HEK293 cells; further: potency means the concentration at half of the fitted maximal effect; on the % scale 0 is the no-effect control and ±100 the full control effect; nearly all actives have a fitted effect of over 50% in size
MARV entry inh = Marburg virus entry inhibition; 300,000 tested, 1.8% active; Potency, µM (top dose mostly 37.8 µM), for inactives: at the highest dose activity change, negative = inhibition, hits mostly inhibitors; Marburg virus pseudotyped entry inhibition, cell reporter; calls by dose curve; tested in HEK293 cells; further: potency means the concentration at half of the fitted maximal effect; on the % scale 0 is the no-effect control and ±100 the full control effect
CHX counter = affects cycloheximide protein synthesis inhibition readout, counter-screen | 300,000 tested, 12% active | cell reporter, cycloheximide protein synthesis inhibition counterscreen | AID 2314 | max response, %; in the data active means max response mostly above about 13%, no sharp cut-off; inactive means mostly below about 14%; further: read at 38.3 µM for the half of the compounds with a filed dose; 0% is about no effect
Shiga inhibitor = blocks Shiga toxin action in Vero cells. Vero cells, Shiga toxin protein synthesis inhibition reporter. inhibition, % at 38.7 µM. 290,000 tested, 9.2% active. AID 2315; in the data active means inhibition mostly above about 28%, no sharp cut-off; inactive means mostly below about 43%; further: 0% is about no effect
VACV Venus inh = inhibitors of vaccinia virus (Venus reporter). Vaccinia virus Venus reporter expression, fluorescence. Potency, µM (series often up to 36.5 µM), inactives show at the top dose activity change, negative = inhibition, actives largely listed as inhibitors. 330,000 tested, 0.46% active. AID 720580; calls by dose curve; tested in A549 cells; further: potency means the concentration at half of the fitted maximal effect; on the % scale 0 is the no-effect control and ±100 the full control effect; nearly all actives have a fitted effect of over 30% in size
VACV mCherry inh = inhibitors of vaccinia virus infection (mCherry reporter signal); Vaccinia virus mCherry reporter infection, fluorescence; 310,000 tested, 0.63% active; Potency, µM (highest dose often 36.5 µM), for the others: at the highest dose activity change, negative = inhibition, hits mostly inhibitors; AID 720579; calls by dose curve; tested in A549 cells; further: potency means the concentration at half of the fitted maximal effect; on the % scale 0 is the no-effect control and ±100 the full control effect; nearly all actives have a fitted effect of over 35% in size
An asterisk follows results filed as active; i = inactive; ? = inconclusive; / = not tested or not shown; + = active, no number; [ ] = another dose, or the depositor's remark.

SMILES	LASV entry inh	MARV entry inh	CHX counter	Shiga inhibitor	VACV Venus inh	VACV mCherry inh
Clc1cccc(C2=NC(c3cccs3)=Nc3ccc(Br)cc3N2)c1	-3.5%[46.1 µM]	-20.8%[46.1 µM]	/	/	-21.1%	-13.4%
COc1ccc(-c2csc(Nc3ccccn3)n2)cc1OC	?	?	36.5*	66.7*	-25.9%	-27.2%
N#Cc1c(/N=C/c2cc(Br)cs2)sc2c1CCC2	20.6%	16.0%	/	/	/	/
Cc1cc2c(cc1C)NC1=C(N2)OC(c2cccc(O)c2)C1=O (stereo unspecified)	/	/	7.4*	38.3	?	-0.5%
Cc1cc2c(nn1)CCc1nonc1-2	6.7%	1.1%	-3.9	-9.4	/	/
CC1Oc2ccccc2C=C1/C=N\NC(=O)c1cccnc1 (stereo unspecified)	-0.9%	1.9%	19.8*	53.4*	-6.7%	-15.8%
CC(=O)c1ccc(NC(=O)c2cc(-c3ccc4c(c3)OCO4)on2)cc1	0.8%[46.1 µM]	9.5%[46.1 µM]	/	/	-5.6%	13.5%
Cc1ccc(O)c(NC(=O)C2=CC(c3ccco3)=NS(=O)(=O)N2C)c1	-21.5%[46.1 µM]	-19.7%[46.1 µM]	2.3	8.3	-9.1%	-5.6%
Cc1ccc(NC(=O)N(Cc2ccco2)Cc2cc3cc(C)cc(C)c3nc2Cl)cc1	/	0.0%	26.7*	48.2*	/	/
CC(C)CN(CC(C)C)C(=O)COc1ccccc1C(N)=O	/	/	-2.4	-11.7	/	/
COc1ccc(-c2nn(-c3ccccc3)cc2/C=N/O)cc1OC	/	/	0.8	15.0	/	/
Cn1c(=O)c2c(-c3ccc(Cl)cc3)ccnc2n(C)c1=O	22.3%[46.1 µM]	-1.2%[46.1 µM]	/	/	2.3%	-8.8%
O=C(NC1CCN(C(=O)N2c3ccccc3Sc3ccccc32)CC1)c1ccccc1Cl	-14.8%	16.4µM*	-2.6	-11.9	-24.8%	-24.0%
COc1ccc2c(c1)CCc1c(C(=O)NCC(C)C)noc1-2	/	/	39.3*	178.4*	-22.2%	-26.9%
CCOC(=O)CC(=O)CSc1nc2c(cc1C#N)CCCCC2	-25.0%	?	46.1*	83.6*	-4.3%	i
CCOC(=O)c1cc(CC)sc1NC(=O)C1CC1	3.9%	4.3%	-2.5	22.4	/	/
O=C(NCC(c1cccs1)S(=O)(=O)c1cccs1)c1ccccc1 (stereo unspecified)	-7.0%[46.1 µM]	/	/	/	-4.0%[7.34 µM]	-7.9%[7.34 µM]
CCc1ccc(CN2C(=O)c3ccccc3C2C(=O)NC2CCCCCC2)cc1 (stereo unspecified)	-18.1%[46.1 µM]	-24.8%[46.1 µM]	/	/	10.3%	1.8%
CN(C)c1ccc(C=Nc2cnn(C)c2C(N)=O)cc1	0.4%	26.1%[46.1 µM]	39.2*	90.1*	-17.9%	/
COc1ccccc1-n1cc(CN2CCC3(CCC(CNC(=O)c4ccccc4)O3)CC2)cn1 (stereo unspecified)	/	/	/	/	0.8%	i
COc1ccc(CNC(=O)C/C(C)=N/NC(=O)C23CC4CC(CC(C4)C2)C3)cc1	-0.8%	3.4%[46.1 µM]	28.7*	52.5*	-1.6%	5.8%
Nc1c(N=Nc2ccccc2F)c(=O)[nH]n1-c1ccccc1	?	?	43.6*	62.6*	-9.9%	-18.7%[1.46 µM]
COc1ccc(-c2nnc(SCC(=O)Nc3nncs3)o2)cc1	-3.7%	0.7%[46.1 µM]	11.2	21.9	-0.4%	-5.4%
O=S1(=O)CCC(N=Nc2c(O)n(Cc3ccccc3)c3ccccc23)C1 (stereo unspecified)	/	/	-1.5	19.2	/	/
Cc1ccccc1NC(=O)/C(C#N)=C\c1cccnc1	2.6%	-1.8%	-1.6	-3.2	/	/
SMILES	LASV entry inh	MARV entry inh	CHX counter	Shiga inhibitor	VACV Venus inh	VACV mCherry inh
Cc1ccc2c(c1)CC(C)N2S(=O)(=O)c1nnc(NC(=O)C(C)C)s1 (stereo unspecified)	5.0%[46.1 µM]	/	/	/	-15.1%	-9.8%
COc1cc(SC)ccc1C(=O)OCC(=O)N1CCCC1	-15.3%	16.6%[46.1 µM]	40.3*	50.2*	-9.4%	35.7%
COCCNC(=S)Nc1ccc(Cl)c(Cl)c1	1.0%	13.2%	14.6*	5.5	-1.0%	-2.3%
O=[N+]([O-])c1ccc(N2CCCCC2)c(-c2nn[nH]n2)c1	9.0%	14.4%[46.1 µM]	0.3	-1.1	-8.0%	-10.6%
COc1ccc(NC(=O)c2nnn(CC(=O)Nc3cc(C)cc(C)c3)c2N)c(OC)c1	?	-0.5%[46.1 µM]	/	/	-4.8%	-12.7%
Cc1nn(-c2ccccc2)c(Cl)c1/C=N/NC(=O)c1ccco1	4.5%	?	51.7*	104.0*	/	/
C(=N\N=C\c1ccccc1)/c1ccccc1	/	28.3%[46.1 µM]	55.2*	132.3*	3.7%	-3.5%
O=C(Nc1ccccc1O)c1ccc([N+](=O)[O-])cc1	/	/	26.6*	78.0*	/	/
O=C(Nc1ccc(F)c(Cl)c1)C1CCCC1	-2.5%	-26.9%[46.1 µM]	/	/	-26.1%[7.34 µM]	i[7.34 µM]
c1ccc2cc(-c3csnn3)ccc2c1	16.6%	15.5%[46.1 µM]	32.0*	107.8*	-8.3%	/
Cc1ccc(C(=O)CSc2cc(C)[nH]c(=O)n2)cc1	/	/	36.8*	84.1*	/	/
COc1ccc(NC(=O)c2ccccc2SCc2ccccc2)cc1	/	/	/	/	-10.2%	?
C(#Cc1ccccc1)CN1CCOCC1	/	18.3%[46.1 µM]	31.0*	96.2*	0.7%	-3.3%
Cc1c(C(=O)Nc2ccc(F)cc2)oc2ccc(S(=O)(=O)N3CCC4(CC3)OCCO4)cc12	?	5.8µM*	-0.7	23.9	/	/
CC(=O)NC(c1ccccc1)c1cc(Cl)c2cccnc2c1O (stereo unspecified)	?	12.6µM*	-1.4	-13.0	?	?
COc1ccc(-c2nc(C#N)c(NCC3CCCO3)o2)cc1OC (stereo unspecified)	0.6%	-0.6%	22.7*	10.5	/	/
COc1ccc(Cl)cc1Nc1nc(N)c2ccccc2n1	-24.5%[46.1 µM]	?	25.0*	/	-25.5%	-14.2%
Cc1ccc(CN2CCN(CC(C)C)C(CCO)C2)s1 (stereo unspecified)	?	?	38.6*	82.3*	1.1%	-22.3%
CCC(C)[C@H](NC(=O)N1CCn2c1nc1ccccc12)C(=O)NCCc1ccc(OC)c(OC)c1 (stereo partly specified)	/	/	0.9	-15.8	/	/
NC(=O)c1ccsc1NC(=O)CSc1ccccc1F	19.7%	17.7%	36.1*	175.1	-8.0%	-1.8%
CCOC(=O)CCc1c(C)c2ccc(OCC(=O)OC(C)C)cc2oc1=O	11.2%	4.9%	33.8*	+	/	/
O=C(O)c1cccc(COCC(F)(F)C(F)F)c1	20.0%	3.4%	13.8	33.4	/	/
O=C(NC1Cc2ccccc2C1)c1cc(COc2ccc(F)cc2Cl)on1	/	/	-4.3	-6.2	-13.6%	-0.3%
O=C(OCc1ccccc1)N1CCC2CC1c1c(-c3ccc(C(F)(F)F)cc3)cccc12 (stereo unspecified)	/	/	/	/	-12.4%	-8.8%
CCC(C(=O)N1CCN(c2cc(Cl)ccc2C)CC1)n1nc(C)n2c(cc3occc32)c1=O (stereo unspecified)	-21.3%[46.1 µM]	?	/	/	-24.1%	-18.5%
O=C(Nc1nnc(Cc2ccccc2)s1)C1CCN(C(=O)c2cccs2)CC1	/	/	/	/	-21.5%	-14.1%
